# Test results as given in PubChem BioAssay AID802 (Columbia University Molecular Screening Center, 2007).
# Among all 95,000 compounds or so, about 460 (0.48%) were called active. Many of the other results were omitted from the sample, so actives are more common in it than they were. A number with no mark means an inactive call.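 How the source made its calls: active means inhibition above the batch mean plus 3 SD, with images confirmed as a hit by eye (cut at about 37% in these data); inconclusive means inhibition above that limit but hit not confirmed in images; inactive means inhibition not above that limit.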
# Experiment: inhibitors of TNFa-induced VCAM1 expression, primary screen, imaging, HUVEC, TNFa stimulus, immunofluorescence (AID 802);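 further: 0% = TNF-stimulated DMSO wells and 100% = unstimulated control wells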
# Settings: HUVEC TNFa-induced VCAM-1 immunofluorescence, high-content imaging; at 2 µM; stronger effect = higher value
row,SMILES,inhibition
1,O=C(/C=C/c1ccco1)Nc1ccc(Oc2ccccc2)cc1,6.5%
2,Cc1cccc(C)c1NC1=NC(=S)N(c2ccc(N(C)C)cc2)C1(C)C,-2.5%
3,Cc1cc(C(F)F)n2nc(C(=O)Nc3ccc(S(=O)(=O)NC45CC6CC(CC(C6)C4)C5)cc3)nc2n1,5.2%
4,CCc1cc(C(c2ccccc2OC)N2CCOCC2)c(NC(=O)c2ccccc2)s1 (stereo not given),3.5%
5,Cc1cc(-c2ccccc2)nc(N2CCC(C(=O)NC34CC5CC(CC(C5)C3)C4)CC2)n1,-5.8%
6,O=C(Nc1ccc(Cl)cc1)c1ccsn1,-10%
7,COC(=O)c1ccc(S(=O)(=O)N2CCC(c3nc4ccccc4o3)CC2)cc1,-1.2%
8,CCOc1cccc(C(=O)Nc2nnc(-c3cccs3)s2)c1,-0.3%
9,CCc1ccc(/C=N/NC(=O)c2ccc(OC3CCCC3)cc2)s1,-3.5%
10,CCCNC(=O)NCc1ccc(N2CCCC2=O)cc1,3.5%
11,Cc1nc([N+](=O)[O-])nn1C12CC3CC(CC(Br)(C3)C1)C2,11.3%
12,CS(=O)(=O)c1sc2nc(-c3ccccc3)cc(-c3ccccc3)c2c1N,-20.3%
13,Cc1cc(C)c2cc(CN(Cc3nnnn3Cc3ccc(F)cc3)C3CCCC3)c(=O)[nH]c2c1,1.5%
14,Cc1ccc(F)cc1NC(=O)c1cccc(N(C)C)c1,-5.6%
15,CCCCCCC12CCC(C(=O)O)(CC1)CC2,25.1%
16,CC(C)CNC(=S)NNC(=O)c1nn(C)cc1Cl,5.2%
17,COCCNS(=O)(=O)c1cc(Br)ccc1OC,-35.9%
18,COc1ccc(C(=O)NN(C)c2nc(-c3ccccc3)cc(C)c2S(C)(=O)=O)cc1,16.7%
19,Cc1ccoc1C(=O)Nc1cccc(Oc2ccccc2)c1,-7.5%
20,CC(=O)Nc1ccccc1OC(=O)N1CCOCC1,-16.3%
21,Cc1cccc(NC(=O)C(C)N2C(=O)C3C4CC(C(Br)C4Br)C3C2=O)c1 (stereo not given),8.5%
22,Cc1cc(Oc2ccccc2)nc(N2CCOCC2)n1,0.8%
23,O=C(CSCc1ccccc1Cl)NNC(=O)c1ccccc1,2.9%
24,CSc1nc2nc3c(c(=O)n2[nH]1)CCC3,7.1%

row,SMILES,inhibition
1,c1ccc(Nc2nc(N3CCOCC3)c3ccccc3n2)cc1,-8.6%
2,COc1ccc(CCNC(=O)CSc2nnc(-c3cccc(F)c3)o2)cc1OC,11.2%
3,C=CCn1c(N)c(S(=O)(=O)c2cccs2)c2nc3ccccc3nc21,-6.6%
4,CCOC(=O)c1c(NC(=S)Nc2ccccc2)sc2c1CCN(C)C2,12.8%
5,COc1ccc2oc(C)c(NC(C)=O)c2c1,0.3%
6,CCOC(=O)Cc1csc(NC(=O)CSc2nnc(-c3cccnc3)n2Cc2ccco2)n1,15.6%
7,O=C(Nc1ccccc1)c1ccc2c(c1)OCO2,-10.7%
8,Cc1nnsc1S(=O)(=O)Cc1ccccc1Cl,1.2%
9,O=S(=O)(/N=C(/Nc1ccccn1)c1ccccc1)c1ccc(Cl)cc1,0.3%
10,Cc1cccc(N2CCN(S(=O)(=O)c3ccc4[nH]c(=O)c(=O)[nH]c4c3)CC2C)c1 (stereo not given),3.1%
11,c1ccc(-n2nnnc2NC2CCCCCC2)cc1,-15.1%
12,S=C(NCCC1=CCCCC1)Nc1ccccc1,2.2%
13,CC1(C)CC(CC(=O)O)C(=O)O1 (stereo not given),20.1%
14,COC(=O)C1C(=O)c2c([nH]c(C(=O)OCCSC)c2C)CC1C (stereo not given),1.9%
15,CC(C)(C)Cc1nnc(NC(=O)c2cc(-c3ccccc3)nc3ccccc23)s1,-0.7%
16,CCN(CC)c1ccc(/C=N/Nc2nc(C)cc(=O)[nH]2)cc1,11.9%
17,COc1cc(/C=C2\SC(=S)N(Nc3ncc(C(F)(F)F)cc3Cl)C2=O)cc(OC)c1OC,14.4%
18,Cc1ccc(-c2nn(C(C)(C)C)c3ncnc(N)c23)cc1,40.8% (active)
19,Cc1ccccc1N1CCN(CCCOc2ccc3c(C)cc(=O)oc3c2)CC1,-7.7%
20,O=C(OC1CCCCC1=O)c1cccc(S(=O)(=O)NCc2ccccc2)c1 (stereo not given),-3.3%
21,CN(CC#CCC(c1ccccc1)c1ccccc1)C(C)(C)C,5.2%
22,CC(C)(C)c1cc2cccnc2n1Cc1ccccc1,9.9%
23,Cc1n[nH]c(=S)n1/N=C/c1ccc(Br)o1,4.4%
24,O=C(Nc1ccc(-c2nnc(-c3ccccc3)o2)cc1)c1ccc(Br)o1,-17.2%

row,SMILES,inhibition
1,COC(=O)c1cc2nc(-c3ccccc3)cc(C(F)(F)F)n2n1,-20.1%
2,CC(C)=CC(=O)Nc1nnc(-c2ccc(F)cc2)s1,6.5%
3,COC(=O)c1cc(OC)c(OC)cc1NC(=O)CSc1ccc(C)cc1,-25%
4,CCCSC(=S)NC1CCS(=O)(=O)C1 (stereo not given),4.3%
5,COc1ccc(C2C(C(C)=O)=C(O)C(=O)N2c2nccs2)cc1 (stereo not given),12.3%
6,COc1cc(/C=N/NC(=O)Nc2ccccc2)ccc1OCCOc1ccccc1C,51.1% (active)
7,O=C(c1ccccc1)C(Cn1cncn1)C(Sc1ccccc1)c1ccccc1 (stereo not given),0.1%
8,COC(=O)C(NC(=O)c1ccc(OC)cc1)(Nc1ncc(S(=O)(=O)c2ccc([N+](=O)[O-])cc2)s1)C(F)(F)F (stereo not given),-3.1%
9,O=C(O)c1ccccc1-c1ccccc1C(=O)Nc1cccc2ccccc12,7.4%
10,Cc1cc(C(=O)CSc2nc(N)cc(=O)[nH]2)c(C)n1CCc1ccc(Cl)cc1,16.5%
11,CN(NC(=O)c1ccccc1)c1nc2ccccc2nc1C(F)(F)F,11.7%
12,O=C(CN1C(=O)C2C3C=CC(C3)C2C1=O)Nc1nc(-c2ccccn2)cs1 (stereo not given),11%
13,O=C(O)CSc1nccn1-c1cccc(Cl)c1,-15%
14,O=C(CN1CCSCC1)N/N=C/c1ccc(F)cc1,-11.6%
15,COCCn1c(SCc2nnc(-c3ccc(OC)c(OC)c3)o2)nc2sc3c(c2c1=O)CCC3,-4.9%
16,COc1ccc(-c2c(C(C)=O)c(C)nc3sc4c(=O)n(-c5ccc(C)cc5)nnc4c23)cc1,12%
17,C=CCn1c(N)c(C(=O)OCC(C)C)c2nc3ccccc3nc21,94.4% (active)
18,CCOc1ccc(NC(=O)Nc2cc(C)ccc2OC)cc1,11.7%
19,O=C(Nc1cc(-c2nn(CC(=O)N3CCCCC3)c(=O)c3ccccc23)ccc1N1CCOCC1)c1ccc(Cl)cc1,12.6%
20,Cc1ccc(-n2ncc3c(Nc4cccc(C(=O)O)c4)ncnc32)cc1,-17%
21,CC(=O)c1cccc(S(=O)(=O)N2CCC(n3nnc4cc(F)ccc43)CC2)c1,54.7% (active)
22,CCn1c(SCC(=O)Nc2ccc(S(=O)(=O)Nc3onc(C)c3C)cc2)nnc1-c1ccccc1,6.4%
23,O=C(N/N=C\c1ccc(-c2ccc(Cl)c(Cl)c2)o1)C(=O)N1CCCC1,-4.3%
24,CCC1(CC)NC(=O)N(CC(=O)OCC(=O)Nc2ccc(C(F)(F)F)cc2)C1=O,9.5%

row,SMILES,inhibition
1,Cc1cc(/C=N/NC(=O)CC2(C)OCCO2)c(C)n1-c1ccc(Cl)c(Cl)c1,-7.1%
2,Cc1ccc(/C=N/NC(=O)c2sccc2OCc2ccc(F)cc2)cc1,4%
3,Cc1ccc2nc(SCc3nnc(-c4ccccc4[N+](=O)[O-])o3)c(C#N)cc2c1,6%
4,CSCc1cc(N2CCOCC2)nc(SCc2ccc(Cl)cc2Cl)n1,5.1%
5,O=c1[nH]c(CSc2ncc(-c3ccc(F)cc3)n2Cc2ccco2)nc2ccccc12,-0.9%
6,O=S(=O)(NCc1cccnc1)c1ccc(Cl)nc1,0.2%
7,CC(=O)Nc1ccc(N2C(=O)CCC2=O)cc1C,8.8%
8,O=C(/C=C/c1ccco1)Nc1cccc(-c2nc3ccccc3[nH]2)c1,9.8%
9,CC1CCN(S(=O)(=O)c2ccc(S(=O)(=O)NCc3ccco3)cc2)CC1,-20.1%
10,CC(CCc1ccccc1)NC(=O)c1ccc(Br)o1 (stereo not given),95.4% (active)
11,CC1(C)Cc2c(C#N)c(SCc3nc4ccccc4[nH]3)nc(N3CCOCC3)c2CO1,7.1%
12,c1ccc(CSc2nnc(-c3ccco3)n2Cc2ccccc2)cc1,-1.6%
13,COC(=O)C1=C(C(=O)c2ccc(C)cc2)C(c2ccccc2)n2nnnc2N1 (stereo not given),5.8%
14,COc1ccc(Nc2cc(=O)oc3ccccc23)cc1,88.9% (active)
15,O=C(NC1(C(F)(F)F)NC(=O)N(Cc2cccnc2)C1=O)c1ccccc1Cl (stereo not given),8.4%
16,COc1cc2cc(CN(CCN3CCCC3)C(=O)Nc3ccccc3Cl)c(=O)[nH]c2cc1OC,28.3%
17,CC(C)c1nc(N2CCOCC2)c(C#N)c2c1COC(C)(C)C2,-40.7%
18,O=C(c1ccc(Cl)cc1)c1cnc(Nc2ccccc2)s1,4.4%
19,Cc1cc(C)n(-c2nnc(C)n2NC(=O)c2cccc(Cl)c2)n1,-8.8%
20,O=C(Nc1ncc2c(n1)-c1ccccc1OC2)c1ccc(Cl)cc1,6.1%
21,Cc1cc(=O)oc2cc(OCC3CC(c4ccccc4Cl)=NO3)ccc12 (stereo not given),59.7% (active)
22,CC(=O)c1ccc(Oc2cc(C)nc(-n3nc(C)cc3C)n2)cc1,75.8% (active)
23,S=c1nccc(-c2cc(Cl)sc2Cl)[nH]1,2%
